Laboratory results: PubChem BioAssay (Tox21)
Where “and” joins values, the source holds several entries; their conditions need not be identical. Equal entries are not always repeated. Records with an inconclusive call do not appear. Some compounds were tested as several samples or in several runs, with calls that do not always agree. Calls of active or inactive are those of the source. Unless noted, calls follow the shape of the dose curve; as a rule, active = well fitted curve in the direction sought with a large enough effect in the repeat runs; inconclusive = weak or mixed curves; inactive = no such curve, though single readings can be large; an effect the other way counts as inactive or inconclusive.

How the values were obtained:
[1] = molecular target: Estrogen receptor beta (Homo sapiens) (UniProt Q92731); assay: qHTS assay to identify small molecule agonists of the estrogen receptor beta (ER-beta) signaling pathway (AID 1259377; active = well fitted activation curve with a large enough effect in the signal ratio in the repeat runs, not every such curve was filed as active; the % refers to the signal ratio)
How it was run: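 In HEK293T cells bearing a UAS-beta-lactamase reporter under ER-beta control, DMSO-delivered compounds were incubated for 16 hr at 37C. Activity was detected as fluorescence 2 hours after LiveBLAzer B/G FRET substrate addition.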

[2] = molecular target: Estrogen receptor beta (Homo sapiens) (UniProt Q92731); assay: qHTS assay to identify small molecule antagonists of the estrogen receptor beta (ER-beta) signaling pathway (AID 1259378; active = well fitted inhibition curve with a large enough effect in the signal ratio in the repeat runs, not every such curve was filed as active; the % refers to the signal ratio; also: potency is read from the fitted curve at half-maximal effect)
How it was run: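 ER-beta-UAS-bla HEK293T cells in 2% charcoal-stripped FBS medium treated with compound plus 1nM final 17-beta-estradiol for 16 hr at 37C. Beta-lactamase reporter read by FRET substrate fluorescence after 2 hours at room temperature.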

[3] = qHTS assay to identify small molecule agonists of the androgen receptor (AR) signaling pathway in the presence of an antagonist - cell viability counter screen (AID 1259379);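 also: MDA-kb2 human breast cancer cells carrying an MMTV luciferase reporter; series mostly up to about 92 µM; nearly all actives have a fitted effect of over 25% in size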
How it was run: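 MDA-kb2 cells (MMTV-luciferase, AR/GR), 3,000/well, 5 h attachment, then 3.0 µM nilutamide (final) and compounds at 15 concentrations. Viability by CellTiter-Fluor fluorescence after 16 h at 37 °C, 0% CO2, in the reporter wells.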

[4] = qHTS assay to identify small molecule agonists of the estrogen receptor beta (ER-beta) signaling pathway - cell viability counter screen (AID 1259380); also: nearly all actives have a fitted effect of over 30% in size; also: potency is read from the fitted curve at half-maximal effect
How it was run: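 ER-beta-UAS-bla HEK293T cells in medium with 2% charcoal-stripped FBS, pre-incubated 6 hr, then treated 16 hr at 37C. Cytotoxicity read in the same wells by CellTiter-Glo luminescence after 30 min at room temperature.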

[5] = molecular target: Androgen receptor (Homo sapiens) (UniProt P10275); assay: qHTS assay to identify small molecule agonists of the androgen receptor (AR) signaling pathway in the presence of an antagonist (AID 1259381; calls by dose curve; also: nearly all actives have a fitted effect of over 15% in size)
How it was run: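 MDA-kb2 cells carrying MMTV-luciferase (AR/GR responsive), 3,000 cells/well, co-treated with 3.0 uM nilutamide final. Compounds at 15 concentrations, 16 hr at 37C without CO2. Luciferase luminescence read after 30 min with ONE-Glo.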

[6] = qHTS assay to identify small molecule antagonists of the estrogen receptor beta (ER-beta) signaling pathway - cell viability counter screen (AID 1259382); also: nearly all actives have a fitted effect of over 55% in size; also: potency is read from the fitted curve at half-maximal effect
How it was run: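 ER-beta-UAS-bla HEK293T cells in 2% charcoal-stripped FBS medium, treated with compound plus 1 nM 17-beta-estradiol for 16 h at 37C. Viability read by CellTiter-Glo luminescence after 30 min at room temperature in the same wells.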

[7] = molecular target: Estrogen receptor (Homo sapiens) (UniProt P03372); assay: qHTS assay to identify small molecule agonists of the estrogen receptor alpha (ER-alpha) signaling pathway in the presence of an antagonist (AID 1259383; calls by dose curve; also: nearly all actives have a fitted effect of over 15% in size; also: potency is read from the fitted curve at half-maximal effect; as to activation: top concentration of the series differs between compounds)
How it was run: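 VM7Luc4E2 cells express endogenous full-length ER-alpha with an ERE-luciferase reporter and were hormone-deprived for 5 days. Compounds at 15 concentrations were added with 10.0nM ICI-182,780 for 22hr at 37C. Luminescence was read with ONE-Glo.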

[8] = molecular target: Thyrotropin receptor (Homo sapiens) (UniProt P16473); assay: qHTS assay to identify small molecule antagonists of the thyroid stimulating hormone receptor (TSHR) signaling pathway (AID 1259385; calls by dose curve; also: nearly all actives have a fitted effect of over 20% in size)
How it was run: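 TSHR-HEK293 cells (800/well) plated 18 h, then compounds with Ro20-1724 and TSH at 1.5 ng/mL final, 30 min at room temperature. cAMP quantified by HTRF (cAMP-d2/anti-cAMP-cryptate, 1 h); 15 concentrations in triplicate.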

[9] = qHTS assay to identify small molecule agonists of the estrogen receptor alpha (ER-alpha) signaling pathway in the presence of an antagonist - cell viability counter screen (AID 1259386);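 also: series mostly up to about 92 µM; cells exposed to compounds for 22 h at 37 °C before the viability read; nearly all actives have a fitted effect of over 30% in size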
How it was run: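 Cell viability in VM7Luc4E2 cells (endogenous full-length ER-alpha) measured by CellTiter-Fluor fluorescence in the same wells as the luciferase screen. Cells pre-cultured 5 days in charcoal-stripped serum, then treated 22 h with compounds at 15 concentrations plus 10.0nM ICI-182,780.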

[10] = molecular target: Progesterone receptor (Homo sapiens) (UniProt P06401); assay: qHTS assay to identify small molecule agonists of the progesterone receptor (PR) signaling pathway (AID 1346784; calls by dose curve; also: nearly all actives have a fitted effect of over 30% in size)
How it was run: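 Using charcoal-stripped serum (2%) to limit endogenous steroids, PR-UAS-bla HEK 293T cells received compounds for 16 hr at 37C after 6 hr plating; beta-lactamase FRET fluorescence was recorded following 2 hr substrate loading at room temperature.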

[11] = molecular target: Progesterone receptor (Homo sapiens) (UniProt P06401); assay: qHTS assay to identify small molecule antagonists of the progesterone receptor (PR) signaling pathway (AID 1346795; active = well fitted inhibition curve with a large enough effect in the signal ratio in the repeat runs, not every such curve was filed as active; the % refers to the signal ratio)
How it was run: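 Inhibition of R5020-induced (1 nM final) beta-lactamase reporter signal in PR-UAS-bla HEK293T cells was scored by FRET fluorescence after overnight (16 hr) compound treatment.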

[12] = qHTS assay to identify small molecule antagonists of the progesterone receptor (PR) signaling pathway - cell viability counter screen (AID 1346798); also: series mostly up to about 92 µM; nearly all actives have a fitted effect of over 50% in size
How it was run: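 ATP content as viability readout: CellTiter-Glo luminescence, 30 min room temperature, in PR-UAS-bla HEK293T cells after 16 hr compound/R5020 treatment at 37C and 5% CO2.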

[13] = qHTS assay to identify small molecule agonists of the progesterone receptor (PR) signaling pathway - cell viability counter screen (AID 1346799; calls by dose curve; also: nearly all actives have a fitted effect of over 45% in size; also: potency is read from the fitted curve at half-maximal effect)
How it was run: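 Cytotoxicity in PR-bla HEK293T cells: 16 h compound, 37C; CellTiter-Glo added post-FRET read; luminescence after 30 min RT.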

[14] = qHTS assay to identify small molecule antagonists of the TGF-beta/Smad signaling pathway - cell viability counter screen (AID 1346824); also: nearly all actives have a fitted effect of over 50% in size
How it was run: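 SBE-bla HEK 293T cells, incubated overnight, then compound plus 0.25 ng/mL TGF-beta1 (stock added) for 5 hr at 37 C. Viability was read in the same wells by CellTiter-Glo luminescence after 30 min at room temperature.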

[15] = qHTS assay to identify small molecule agonists of the TGF-beta/Smad signaling pathway - cell viability counter screen (AID 1346829); also: top concentration of the series differs between compounds; nearly all actives have a fitted effect of over 45% in size
How it was run: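 Compound-treated SBE-bla HEK 293T cells (5 hr, 37 C) were assessed for viability with CellTiter-Glo in parallel with the reporter read.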

[16] = qHTS assay to identify small molecule agonists of the TGF-beta/Smad signaling pathway (AID 1346859; active = well fitted activation curve with a large enough effect in the signal ratio in the repeat runs, not every such curve was filed as active; the % refers to the signal ratio; also: series mostly up to about 77 µM)
How it was run: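 Stable Smad binding element-beta-lactamase HEK 293T cells; 5 hr compound exposure at 37 C under 5% CO2; 2 hr room-temperature substrate step; fluorescence excited at 405 nm, collected at 460 nm and 530 nm.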

[17] = molecular target: Thyrotropin-releasing hormone receptor (Homo sapiens) (UniProt P34981); assay: qHTS assay to identify small molecule antagonists of the thyrotropin-releasing hormone receptor (TRHR) signaling pathway (AID 1346877; active = well fitted inhibition curve with a large enough effect in the repeat runs, not every such curve was filed as active; also: series mostly up to about 51 µM)
How it was run: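 TRHR-expressing HEK293 cells loaded with calcium dye for 2 h at 37 C; compounds pre-incubated 5 min at room temperature before TRH challenge at 1 nM final. Intracellular calcium fluorescence read kinetically for 3 min; 15 concentrations in triplicate.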

[18] = molecular target: Thyrotropin-releasing hormone receptor (Homo sapiens) (UniProt P34981); assay: qHTS assay to identify small molecule agonists of the thyrotropin-releasing hormone receptor (TRHR) signaling pathway (AID 1346891; calls by dose curve; also: series mostly up to about 58 µM)
How it was run: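 In 1536-format, 1500 TRHR-Hek293 cells per well grew 18 h, took up calcium dye for 2 h at 37 °C, received compound, and were read kinetically; 15-point titrations, triplicates.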

[19] = qHTS assay to identify small molecule agonists or antagonists of the thyroid stimulating hormone receptor (TSHR) signaling pathway - wild type cell line counter screen (AID 1259384; calls by dose curve)
How it was run: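 Wild-type Hek293 cells, 800/well, 18 h at 37C, then compound with Ro20-1724 for 30 min RT. cAMP by HTRF (cAMP-d2/anti-cAMP cryptate), 1 h RT, fluorescence read. 15 concentrations, triplicates.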

Measured: Potency

Chain of Thyrotropin receptor (Homo sapiens) (P16473 whole entry, looked up): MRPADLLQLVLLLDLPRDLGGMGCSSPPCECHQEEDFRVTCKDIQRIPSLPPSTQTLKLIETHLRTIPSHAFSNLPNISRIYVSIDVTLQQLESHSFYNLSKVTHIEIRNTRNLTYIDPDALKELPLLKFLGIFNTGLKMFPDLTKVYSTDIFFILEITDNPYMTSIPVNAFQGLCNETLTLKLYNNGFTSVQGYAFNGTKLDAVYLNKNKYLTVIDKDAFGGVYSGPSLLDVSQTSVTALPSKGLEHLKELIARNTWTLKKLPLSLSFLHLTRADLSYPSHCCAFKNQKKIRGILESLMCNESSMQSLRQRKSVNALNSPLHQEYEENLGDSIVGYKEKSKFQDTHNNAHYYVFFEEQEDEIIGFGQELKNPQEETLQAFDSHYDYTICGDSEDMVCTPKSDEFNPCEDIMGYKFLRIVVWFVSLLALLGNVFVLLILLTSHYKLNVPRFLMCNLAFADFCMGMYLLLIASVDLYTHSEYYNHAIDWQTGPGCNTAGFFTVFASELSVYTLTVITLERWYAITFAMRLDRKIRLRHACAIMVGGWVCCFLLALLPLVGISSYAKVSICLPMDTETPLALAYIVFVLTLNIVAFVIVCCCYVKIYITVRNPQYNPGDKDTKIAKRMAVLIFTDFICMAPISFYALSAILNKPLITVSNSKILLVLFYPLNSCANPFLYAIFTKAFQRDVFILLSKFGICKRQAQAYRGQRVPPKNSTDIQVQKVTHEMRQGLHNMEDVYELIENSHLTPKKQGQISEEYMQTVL
Chain of Thyrotropin-releasing hormone receptor (Homo sapiens) (P34981 whole entry, looked up): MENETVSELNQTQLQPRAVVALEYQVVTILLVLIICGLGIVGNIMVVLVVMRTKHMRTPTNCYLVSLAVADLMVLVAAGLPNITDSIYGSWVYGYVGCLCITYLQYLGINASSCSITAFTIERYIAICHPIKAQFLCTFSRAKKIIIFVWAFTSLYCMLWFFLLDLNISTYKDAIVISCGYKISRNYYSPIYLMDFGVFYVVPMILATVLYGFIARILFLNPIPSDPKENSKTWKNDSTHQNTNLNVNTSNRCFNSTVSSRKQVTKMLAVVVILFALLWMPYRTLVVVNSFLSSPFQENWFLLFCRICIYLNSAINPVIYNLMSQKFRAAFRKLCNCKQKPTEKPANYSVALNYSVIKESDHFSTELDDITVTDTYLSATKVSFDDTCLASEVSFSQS
Chain of Estrogen receptor (Homo sapiens) (P03372 whole entry, looked up): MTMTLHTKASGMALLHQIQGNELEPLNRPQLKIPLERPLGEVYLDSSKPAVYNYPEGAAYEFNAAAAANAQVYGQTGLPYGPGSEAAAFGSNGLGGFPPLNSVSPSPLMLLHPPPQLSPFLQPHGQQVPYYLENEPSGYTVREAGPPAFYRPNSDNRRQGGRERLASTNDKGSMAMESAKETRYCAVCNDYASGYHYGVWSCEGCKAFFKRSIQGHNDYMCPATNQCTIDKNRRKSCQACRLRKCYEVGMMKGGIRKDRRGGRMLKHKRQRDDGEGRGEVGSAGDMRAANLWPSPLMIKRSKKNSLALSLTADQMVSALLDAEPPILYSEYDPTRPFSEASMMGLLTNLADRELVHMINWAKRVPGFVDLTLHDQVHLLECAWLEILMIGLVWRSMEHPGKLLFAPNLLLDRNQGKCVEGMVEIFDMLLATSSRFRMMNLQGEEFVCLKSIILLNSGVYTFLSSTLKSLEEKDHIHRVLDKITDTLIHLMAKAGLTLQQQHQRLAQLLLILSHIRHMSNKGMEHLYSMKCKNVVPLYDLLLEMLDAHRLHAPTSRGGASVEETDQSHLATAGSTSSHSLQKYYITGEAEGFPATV
Chain of Progesterone receptor (Homo sapiens) (P06401 whole entry, looked up): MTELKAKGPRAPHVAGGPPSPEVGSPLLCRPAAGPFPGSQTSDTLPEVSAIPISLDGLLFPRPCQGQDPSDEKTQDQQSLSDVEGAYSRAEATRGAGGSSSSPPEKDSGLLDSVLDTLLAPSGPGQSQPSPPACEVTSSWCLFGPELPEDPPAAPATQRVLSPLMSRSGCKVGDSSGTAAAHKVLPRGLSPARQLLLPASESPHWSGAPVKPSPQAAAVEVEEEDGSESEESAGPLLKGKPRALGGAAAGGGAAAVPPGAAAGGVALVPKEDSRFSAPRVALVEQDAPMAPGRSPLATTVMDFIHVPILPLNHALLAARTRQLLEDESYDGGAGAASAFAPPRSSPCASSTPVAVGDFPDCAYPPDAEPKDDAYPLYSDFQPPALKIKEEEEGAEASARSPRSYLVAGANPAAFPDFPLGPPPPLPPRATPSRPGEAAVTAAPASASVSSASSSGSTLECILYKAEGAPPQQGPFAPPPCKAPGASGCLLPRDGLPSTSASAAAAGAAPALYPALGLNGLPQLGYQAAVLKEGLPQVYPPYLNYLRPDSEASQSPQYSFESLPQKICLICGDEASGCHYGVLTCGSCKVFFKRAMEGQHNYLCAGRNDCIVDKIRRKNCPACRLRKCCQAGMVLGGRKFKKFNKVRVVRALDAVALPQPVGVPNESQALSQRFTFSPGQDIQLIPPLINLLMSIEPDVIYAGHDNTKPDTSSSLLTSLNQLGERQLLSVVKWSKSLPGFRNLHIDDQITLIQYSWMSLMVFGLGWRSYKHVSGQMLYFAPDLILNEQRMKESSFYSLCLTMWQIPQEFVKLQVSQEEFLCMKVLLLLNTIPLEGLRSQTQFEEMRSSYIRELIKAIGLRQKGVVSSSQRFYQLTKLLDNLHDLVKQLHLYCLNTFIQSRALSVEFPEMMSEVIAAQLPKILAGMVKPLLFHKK
Chain of Estrogen receptor beta (Homo sapiens) (Q92731 whole entry, looked up): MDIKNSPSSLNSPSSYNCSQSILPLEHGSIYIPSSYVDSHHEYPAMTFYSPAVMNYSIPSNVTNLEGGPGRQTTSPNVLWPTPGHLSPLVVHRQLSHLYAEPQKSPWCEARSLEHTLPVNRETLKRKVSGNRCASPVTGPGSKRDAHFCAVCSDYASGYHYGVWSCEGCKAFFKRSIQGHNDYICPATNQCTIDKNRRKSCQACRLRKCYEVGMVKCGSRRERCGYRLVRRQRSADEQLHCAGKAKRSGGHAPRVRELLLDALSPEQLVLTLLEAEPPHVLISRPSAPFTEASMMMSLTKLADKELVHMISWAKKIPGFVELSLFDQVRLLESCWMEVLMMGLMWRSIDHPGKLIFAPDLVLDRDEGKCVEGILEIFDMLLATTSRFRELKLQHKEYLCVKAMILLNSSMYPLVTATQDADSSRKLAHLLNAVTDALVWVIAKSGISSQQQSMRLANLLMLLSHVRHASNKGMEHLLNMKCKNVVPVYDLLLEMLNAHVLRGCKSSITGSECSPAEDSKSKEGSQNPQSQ
Chain of Androgen receptor (Homo sapiens) (P10275 whole entry, looked up): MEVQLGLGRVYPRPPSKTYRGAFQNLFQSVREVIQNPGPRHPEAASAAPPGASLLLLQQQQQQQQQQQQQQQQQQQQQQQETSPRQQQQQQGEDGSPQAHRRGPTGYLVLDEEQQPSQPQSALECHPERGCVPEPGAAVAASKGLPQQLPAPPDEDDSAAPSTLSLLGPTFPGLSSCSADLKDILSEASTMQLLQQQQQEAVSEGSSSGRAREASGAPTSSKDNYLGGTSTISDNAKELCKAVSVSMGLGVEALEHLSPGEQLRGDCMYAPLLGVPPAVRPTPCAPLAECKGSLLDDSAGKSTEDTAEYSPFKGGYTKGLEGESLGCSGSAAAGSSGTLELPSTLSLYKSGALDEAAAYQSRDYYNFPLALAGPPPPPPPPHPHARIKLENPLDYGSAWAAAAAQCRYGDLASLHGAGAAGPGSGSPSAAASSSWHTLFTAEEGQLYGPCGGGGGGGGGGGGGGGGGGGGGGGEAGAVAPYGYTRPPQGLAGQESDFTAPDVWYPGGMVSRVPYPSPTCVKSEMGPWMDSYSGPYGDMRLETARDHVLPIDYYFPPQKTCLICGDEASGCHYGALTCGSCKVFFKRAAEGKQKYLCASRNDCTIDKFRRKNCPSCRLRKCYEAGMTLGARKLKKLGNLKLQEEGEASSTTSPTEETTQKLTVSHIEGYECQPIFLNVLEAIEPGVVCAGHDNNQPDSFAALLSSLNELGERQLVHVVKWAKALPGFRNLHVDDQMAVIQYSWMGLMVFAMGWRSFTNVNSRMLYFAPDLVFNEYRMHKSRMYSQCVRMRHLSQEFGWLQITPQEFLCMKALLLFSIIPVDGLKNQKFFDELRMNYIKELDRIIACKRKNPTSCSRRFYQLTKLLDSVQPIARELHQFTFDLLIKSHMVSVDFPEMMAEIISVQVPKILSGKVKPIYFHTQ

O=[N+]([O-])c1ccccc1C(F)(F)F
59.8 µM (active) and inactive: [7]
not listed: [19]
inactive: all other assays above

CC(C)c1ccc(C(C)C)cc1
not listed: [5]
inactive: all other assays above

COc1ccc(N)c(OC)c1
inactive and 54.5 µM (active): [4]
not listed: [1] | [2] | [5] | [11] | [17] | [18]
inactive: all other assays above

CCCCCNCCCCC
not listed: [4] | [5] | [7] | [11] | [13] | [14]
inactive: all other assays above

CCCCCCCCCCCCCC(=O)O
active: [4] 43.1 µM and 61.1 µM
not listed: [5] | [16]
inactive: all other assays above

C[Si](C)(C)N[Si](C)(C)C
not listed: [5] | [13] | [17] | [18]
inactive: all other assays above

COc1ccc([C@@H]2CC(=O)c3c(O)cc(O[C@@H]4O[C@H](CO[C@@H]5O[C@@H](C)[C@H](O)[C@@H](O)[C@H]5O)[C@@H](O)[C@H](O)[C@H]4O)cc3O2)cc1OC
not listed: [5] | [14]
inactive: all other assays above

COCN(COC)c1nc(N(COC)COC)nc(N(COC)COC)n1
not listed: [4] | [5] | [14] | [16]
inactive: all other assays above

CCCCC(=O)O
not listed: [5] | [13]
inactive: all other assays above

CC(=O)Nc1ccc(CC(=O)O)cc1
not listed: [1] | [2] | [5] | [14]
inactive: all other assays above

Cc1ccc([N+](=O)[O-])cc1N
not listed: [5] | [13] | [14] | [16]
inactive: all other assays above

CC/C(C)=N/O
not listed: [5] | [7] | [11] | [14]
inactive: all other assays above

Cc1nnc(NS(=O)(=O)c2ccc(N)cc2)s1
not listed: [1] | [2] | [11] | [17] | [18]
inactive: all other assays above

N[C@@H](Cc1cc(I)c(Oc2ccc(O)c(I)c2)c(I)c1)C(=O)O
not listed: [1] | [2] | [5] | [11] | [14] | [17] | [18] | [19]
inactive: all other assays above

CCc1cccc(O)c1
not listed: [4] | [5] | [13] | [14]
inactive: all other assays above

COc1c(Cl)ccc(Cl)c1C(=O)O
not listed: [4] | [5] | [11] | [13] | [14] | [16]
inactive: all other assays above

CC(=O)OCCC(C)C
not listed: [5] | [7] | [8] | [11] | [14] | [19]
inactive: all other assays above

CCCCCC(C)=O
inactive and 61.1 µM (active): [13]
not listed: [4] | [5] | [7] | [8] | [14] | [16] | [19]
inactive: all other assays above

CC(CN1c2ccccc2Sc2ccccc21)N(C)C (centres undefined)
active: [2] 43.3 µM and 29.8 µM | [6] 24.6 µM and 21.7 µM and 16.8 µM
not listed: [4] | [5] | [7] | [11] | [12] | [13]
inactive: all other assays above
